Sampled rows, rich in hits. Any-hit rate of the full collection: about 4.6%.
KKLEB cytotox: reduces viability of KKLEB cystic fibrosis airway cells; KKLEB CF airway cells viability, ATPlite luminescence, overnight; stronger effect = lower value; cells stimulated with P. aeruginosa culture filtrate; activity change (cytotoxicity), % at 5 µM; actives 0.36% (n = 360,000); AID 602141;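 active means corrected activity change at or below -50% at 5 µM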
CF NFkB inh: blocks PAF-induced NF-kB reporter in cystic fibrosis cells; KKLEB NF-kB-GFP reporter, GFP fluorescence overnight; inhibition, % at 5 µM; actives 0.86% (n = 360,000); AID 588850;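 active means at least 50% inhibition at 5 µM, scaled per plate between neutral and stimulator controls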;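 further: PAF is a Pseudomonas aeruginosa culture filtrate used as stimulus; plate controls were PAF-stimulated DMSO wells for no effect and unstimulated DMSO wells for full effect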
ABHD5-PLIN5 inh: ABHD5-PLIN5 protein interaction inhibition; Split G. princeps luciferase complementation, luminescence, 4 h; inhibition, % at 4 µM; actives 0.78% (n = 360,000); AID 602281;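 active means inhibition above the mean inhibition across every tested compound plus 3 SD, cut at about 22% in these data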;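 further: 0% = DMSO only wells and the 100% control is not disclosed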
Peg3 prom inh: inhibitors of Peg3 promoter; inhibition, % at 20 µM; HeLa PEG-Prom luciferase reporter, luminescence, overnight; actives 1.7% (n = 360,000);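 active means inhibition of at least 50% at 20 µM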
Mdm2-MdmX inh: disrupts the human Mdm2-MdmX interaction; actives 3% (n = 330,000); SaOS-2 split-luciferase Mdm2/MdmX complementation, luminescence; inhibition, % at 8 µM; O15151+Q00987;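 active means inhibition of at least 50% at 8 µM in the primary screen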
Target sequence (O15151 whole entry, looked up): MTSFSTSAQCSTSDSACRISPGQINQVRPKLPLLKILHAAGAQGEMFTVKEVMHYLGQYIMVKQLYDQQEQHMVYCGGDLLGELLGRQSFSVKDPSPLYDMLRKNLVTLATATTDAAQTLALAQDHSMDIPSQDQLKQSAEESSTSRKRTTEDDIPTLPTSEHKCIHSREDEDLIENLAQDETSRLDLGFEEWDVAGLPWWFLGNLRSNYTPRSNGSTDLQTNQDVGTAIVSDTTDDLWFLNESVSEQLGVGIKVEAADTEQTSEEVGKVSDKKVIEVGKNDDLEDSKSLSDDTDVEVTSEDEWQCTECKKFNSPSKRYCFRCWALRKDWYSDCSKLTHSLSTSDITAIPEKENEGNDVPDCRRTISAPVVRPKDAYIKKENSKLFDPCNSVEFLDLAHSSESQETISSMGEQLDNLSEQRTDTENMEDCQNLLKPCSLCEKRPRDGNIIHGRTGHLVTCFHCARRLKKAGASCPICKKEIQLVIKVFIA
Target sequence (Q00987 whole entry, looked up): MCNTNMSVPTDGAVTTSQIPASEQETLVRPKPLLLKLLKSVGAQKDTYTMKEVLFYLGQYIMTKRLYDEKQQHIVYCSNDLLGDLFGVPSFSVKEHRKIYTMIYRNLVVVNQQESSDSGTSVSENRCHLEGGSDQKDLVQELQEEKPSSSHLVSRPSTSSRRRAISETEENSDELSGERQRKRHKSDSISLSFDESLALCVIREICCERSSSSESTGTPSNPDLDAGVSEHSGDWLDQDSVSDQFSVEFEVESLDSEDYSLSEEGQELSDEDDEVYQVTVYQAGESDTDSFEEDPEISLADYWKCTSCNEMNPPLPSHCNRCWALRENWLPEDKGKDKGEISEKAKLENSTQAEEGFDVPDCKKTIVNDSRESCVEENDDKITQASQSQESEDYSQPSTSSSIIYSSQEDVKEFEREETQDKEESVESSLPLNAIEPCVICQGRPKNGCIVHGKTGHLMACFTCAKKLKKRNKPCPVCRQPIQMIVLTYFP
HIF-2a block: inhibitors of HIF-2a | actives 0.72% (n = 360,000) | inhibition, % at 18.8 µM | 786-0 RCC cells HIF-2a reporter, luciferase luminescence, overnight | AID 624352;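 active means inhibition of the luminescence signal of 40% or more relative to plate controls, in a single-dose primary screen at 18.75 µM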
Mdm2 MdmX conf: confirmation of human Mdm2/MdmX interaction inhibitors | actives 55% (n = 10,000) | inhibition, % at 8 µM | shares compounds with Mdm2-MdmX inh | Mdm2-MdmX binding, luminescent assay; in the data active means inhibition above about 40%
Full FLuc ctr: inhibits full-length luciferase, flagging false Mdm2/MdmX hits; shares compounds with Mdm2-MdmX inh; SaOS-2 full-length luciferase counterscreen, luminescence; inhibition, % at 8 µM; actives 77% (n = 6,200); AID 504607;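 active means mean inhibition at 8 µM reaching about 37%, which flags the compound as non-specific, limit read from the data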;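 further: p53-null SaOS-2 cells with luciferase driven by a doxycycline-inducible promoter; compound on cells about two nights before reading with doxycycline added after day one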
* marks the source's active call; other numbers are inactive results; . = no result shown.

SMILES	KKLEB cytotox	CF NFkB inh	ABHD5-PLIN5 inh	Peg3 prom inh	Mdm2-MdmX inh	HIF-2a block	Mdm2 MdmX conf	Full FLuc ctr
Cc1ccc(-c2nn(-c3ccccc3)cc2/C=C2\SC(=S)N(CC(=O)O)C2=O)cc1	1.3	-6.1	-2.4	-20.7	11.2	-7.8	.	.
CCN(CC)S(=O)(=O)c1ccc(N/N=C/c2cc(OC)ccc2O)nc1	-11.8	12.5	1.6	29.8	79.6*	23.9	83.3*	22.6
C=CCn1c(C)cc(C(=O)CN2C(=O)NC3(CCCc4ccccc43)C2=O)c1C (configuration not stated)	-8.9	9.0	-2.4	-37.3	-34.0	-64.0	.	.
O=C(CCC1CCCC1)NNC(=O)c1ccc(F)cc1	1.9	-4.4	0.6	17.7	11.4	5.6	.	.
CCCCn1c(CCl)nc2cc(S(=O)(=O)N3CCOCC3)ccc21	14.3	44.7	5.3	57.9*	87.8*	10.3	52.8*	30.4
CN(CC(=O)Nc1cc(C(F)(F)F)ccc1-n1cncn1)Cc1ccccc1N1CCOCC1	-23.9	1.4	1.4	31.6	.	28.7	.	.
O=C(/C=C/[C@H]1O[C@@H](n2cnc3c(NC(=O)c4ccccc4)ncnc32)[C@H](O)[C@@H]1O)NCc1ccco1	0.8	-12.1	-1.5	-22.2	.	6.1	.	.
CCOC(=O)c1sc(NC(=O)CCN2CC(C)OC(C)C2)c(C(=O)OCC)c1C (configuration not stated)	.	.	.	.	-21.5	.	.	.
Oc1ccc(C[C@H]2CNCCN2CC2(c3ccccc3)CC2)cc1	-12.6	-3.4	-6.9	-3.3	29.1	5.8	.	.
O=C(NC(=S)Nc1cc(C(F)(F)F)ccc1N1CCOCC1)c1sc2ccccc2c1Cl	-48.2	40.8	0.6	28.9	50.4*	24.4	18.9	.
Cc1nn2c(N3CCN(C4CCCC4)CC3)cc(C(C)(C)C)nc2c1-c1ccccc1	8.1	-11.3	3.0	15.8	4.8	-4.1	.	.
COc1ccc(S(=O)(=O)N2CCN(S(=O)(=O)c3ccc4c(c3)OCCO4)CC2)cc1	-1.5	-6.0	5.0	1.5	58.2*	1.2	15.4	.
COc1ccc(N/N=C(\C=N\O)C(=O)c2ccc(OC)cc2)cc1	-2.6	10.6	-4.0	22.2	55.9*	-11.8	56.5*	60.3*
COc1ccc(N2CCN(C(=O)COC(=O)CC(NC(N)=O)c3ccc(Cl)cc3)CC2)cc1 (configuration not stated)	-7.8	1.7	-3.0	13.1	.	11.9	.	.
O=C(C1=C[C@@H](c2csc3ccccc23)C[C@@H](OCc2ccc(CO)cc2)O1)N1CCN(Cc2ccccc2)CC1	-3.4	-6.3	17.2	15.2	32.9	2.8	.	.
Cc1cccc(C(=O)OCC(=O)Nc2c(C)n(C)n(-c3ccccc3)c2=O)c1O	-14.5	-7.1	-2.8	-6.9	12.0	11.6	.	.
N=C1C(c2nc3ccccc3s2)=C(O)CN1NC(=O)c1ccccc1[N+](=O)[O-]	-14.5	-10.4	1.2	21.1	54.4*	8.0	1.4	.
Cc1nn(C)c(Cl)c1CN1CCC(CO)(CC2CCCCO2)CC1 (configuration not stated)	0.9	1.3	5.2	2.3	7.0	7.0	.	.
CCCCC(=O)Nc1cnc(NC(=O)c2cccs2)cc1C	5.3	8.2	-8.4	-176.9	-22.0	-205.9	.	.
O=C(NCc1ccc(F)c(F)c1)C1Cc2c(-c3ccc4c(c3)OCO4)ccnc2O1 (configuration not stated)	-33.6	19.4	-3.5	9.6	.	8.2	.	.
Cc1cccc(N2CCN(S(=O)(=O)c3c(C)[nH]c(=O)[nH]c3=O)CC2)c1C	1.9	-3.2	0.0	8.2	17.2	-5.6	.	.
Cc1ccc(N=c2oc3cc(O)ccc3cc2C(N)=O)cc1	-23.3	83.4*	0.5	-171.8	83.7*	-139.6	53.2*	17.2
CCn1nc(C)c(C(=O)Nc2cc(Oc3cc(C)cc(C)c3)cc([N+](=O)[O-])c2)c1C	-22.0	3.0	-6.1	29.2	52.8*	16.1	59.5*	51.4*
COC(=O)CSc1nc(-c2ccc(F)cc2)cc(C(F)(F)F)n1	-2.3	-3.7	1.9	0.4	10.4	13.0	.	.
CCN(CC)CC#CCOC(c1ccccc1)c1ccccc1	4.4	4.0	3.0	13.1	10.2	-0.7	.	.
SMILES	KKLEB cytotox	CF NFkB inh	ABHD5-PLIN5 inh	Peg3 prom inh	Mdm2-MdmX inh	HIF-2a block	Mdm2 MdmX conf	Full FLuc ctr
CCCCCCc1cc2cc(-c3nnc(-c4ccccc4O)o3)c(=O)oc2cc1O	-66.4*	-34.4	8.4	36.0	73.2*	-3.6	91.5*	22.4
CC(C)Oc1ccc(C(=O)Nc2nc3ccccc3[nH]2)cc1	-50.3*	-11.9	-0.6	36.6	69.5*	55.0*	66.8*	46.3*
Cn1nc(-c2ccccn2)nc2c(=O)n(C)c(=O)nc1-2	-99.2*	99.5*	13.7	104.6*	66.1*	71.4*	80.2*	33.8
CCN(CC)c1ccc(NC(=O)c2ccc(=O)[nH]c2)cc1S(=O)(=O)Nc1ccccc1OC	5.4	-0.2	-15.1	20.8	50.1*	18.2	56.0*	54.4*
COc1ccc(OCC(=O)Nc2ccc3oc(=O)ccc3c2)cc1	-1.5	6.9	4.0	-2.0	-5.3	-17.1	.	.
COc1ccc(CN(C2CC2)S(=O)(=O)c2ccccc2Br)cc1	-13.4	15.4	4.3	18.4	50.7*	-2.6	-0.2	.
COc1ccc(/C(C)=N/NC(=O)c2nnn(-c3nonc3N)c2-c2ccccc2)cc1	1.3	7.3	0.3	3.2	60.8*	2.3	9.3	.
O=C(c1ccc(Br)c([N+](=O)[O-])c1)N1CCN(Cc2ccccc2)CC1	-1.8	-11.2	-4.1	16.8	28.1	7.8	.	.
COc1cccc(-c2c(C(=O)N/N=C(\C)c3ccncc3)nnn2-c2nonc2N)c1	-13.9	15.9	-1.8	7.5	18.8	10.5	.	.
O=c1c2cnn(-c3ccccc3)c2ncn1Cc1ccco1	0.0	-1.8	3.9	-20.1	13.1	-43.9	.	.
Cc1ccc(NC(=O)c2cccs2)cc1[N+](=O)[O-]	10.0	-22.4	-2.2	-153.6	-16.9	-209.3	.	.
Cc1cc(Cl)c2oc(C(=O)N3CCN(c4ccncc4)CC3)c(C)c2c1	-11.9	17.7	15.8	91.9*	90.0*	21.9	51.5*	57.3*
CCOc1cccc(C(=O)Nc2ccccc2C(=O)N2CCN(C)CC2)c1	18.6	-26.0	-14.2	6.7	15.6	2.0	.	.
O=S(=O)(c1ccccc1)N1CCN(c2ccnc3cc(Cl)ccc23)CC1	-7.5	0.6	3.2	23.6	29.9	28.3	.	.
CC1CC(C)CN(CCCNC(=O)C2CCN(c3ncnc4c3sc3cccc(F)c34)CC2)C1 (configuration not stated)	.	.	.	.	55.8*	.	34.1	64.1*
CC(C)c1nc2sc3c(NCc4ccco4)ncnc3c2c2c1COC(C)(C)C2	-66.2*	77.8*	6.1	26.8	52.9*	26.7	32.9	.
COc1cc(OC)cc(-c2c(-c3cccs3)c3cc(-c4ccc(OCc5ccccc5)cc4)ccc3n2C)c1	-10.8	1.5	9.9	28.8	-25.4	-1.1	.	.

Screens (PubChem BioAssay)
